Inconclusive results are not listed. The source made the active and inactive calls. Calls follow the shape of the dose curve; as a rule, active = well fitted curve in the direction sought with a large enough effect; inconclusive = small, poorly fitted or top-dose-only effect, or another doubt; inactive = no such curve, though single readings can be large; an effect the other way counts as inactive or inconclusive.
Experiments:
[1] = Quantitative High-Throughput drug screen in 47 multiple myeloma cell lines against the NCATS MIPE library collection: MMM1_PLB cell viability assay (AID 1918976); also: potency is read from the fitted curve at half-maximal effect; nearly all actives have a fitted effect of over 35% in size
Outline: (§1)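 Inhibition of viability over 48 h was scored by ATP content (CellTiter-Glo) in 500-cell wells. Zero and full viability were defined by media-only and DMSO-only wells.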

[2] = Quantitative High-Throughput drug screen in 47 multiple myeloma cell lines against the NCATS MIPE library collection: NCIH929_DSMZ cell viability assay (AID 1918978); also: nearly all actives have a fitted effect of over 35% in size; also: potency is read from the fitted curve at half-maximal effect
Outline: as §1

[3] = Quantitative High-Throughput drug screen in 47 multiple myeloma cell lines against the NCATS MIPE library collection: OCIMY1_PLB cell viability assay (AID 1918979); also: nearly all actives have a fitted effect of over 35% in size; also: potency is read from the fitted curve at half-maximal effect; as to viability: series mostly up to about 46 µM
Outline: as §1

[4] = Quantitative High-Throughput drug screen in 47 multiple myeloma cell lines against the NCATS MIPE library collection: LP1_DSMZ cell viability assay (AID 1918982); also: nearly all actives have a fitted effect of over 35% in size; also: potency is read from the fitted curve at half-maximal effect
Outline: as §1

[5] = Quantitative High-Throughput drug screen in 47 multiple myeloma cell lines against the NCATS MIPE library collection: MM1S_ATCC cell viability assay (AID 1918980); also: nearly all actives have a fitted effect of over 45% in size; also: potency is read from the fitted curve at half-maximal effect
Outline: as §1

[6] = Quantitative High-Throughput drug screen in 47 multiple myeloma cell lines against the NCATS MIPE library collection: KMS28PE_JCRB cell viability assay (AID 1918983); also: nearly all actives have a fitted effect of over 35% in size; also: potency is read from the fitted curve at half-maximal effect
Outline: as §1

[7] = Quantitative High-Throughput drug screen in 47 multiple myeloma cell lines against the NCATS MIPE library collection: L363_DSMZ cell viability assay (AID 1918984); also: nearly all actives have a fitted effect of over 40% in size; also: potency is read from the fitted curve at half-maximal effect
Outline: as §1

[8] = Quantitative High-Throughput drug screen in 47 multiple myeloma cell lines against the NCATS MIPE library collection: KMS34_JCRB cell viability assay (AID 1918985); also: nearly all actives have a fitted effect of over 40% in size; also: potency is read from the fitted curve at half-maximal effect
Outline: as §1

[9] = Quantitative High-Throughput drug screen in 47 multiple myeloma cell lines against the NCATS MIPE library collection: MM1R_ATCC cell viability assay (AID 1918981); also: nearly all actives have a fitted effect of over 35% in size; also: potency is read from the fitted curve at half-maximal effect
Outline: as §1

[10] = Quantitative High-Throughput drug screen in 47 multiple myeloma cell lines against the NCATS MIPE library collection: MOLP8_DSMZ cell viability assay (AID 1918977); also: nearly all actives have a fitted effect of over 45% in size
Outline: as §1

Measured: Potency

O=C1CCC(N2C(=O)c3ccccc3C2=O)C(=O)N1 (centres undefined)
active: [1] 2.96 µM
inactive: [2] | [3] | [4]

CN(C)c1ccc(C2Nc3ccc4ccccc4c3C3=C2C(=O)CC(C)(C)C3)cc1Br (centres undefined)
inactive: [3] | [5] | [7] | [8]
active: [1] 14.8 µM | [6] 23.5 µM

CCn1c(-c2nonc2N)nc2cnc(Oc3cccc(NC(=O)c4ccc(OCCN5CCOCC5)cc4)c3)cc21
active: [1] 10.5 µM | [2] 9.35 µM | [5] 18.7 µM | [9] 16.6 µM | [4] 14.8 µM | [7] 8.33 µM

CC(C)(Sc1ccc(CCN(CCCCC2CCCCC2)C(=O)NC2CCCCC2)cc1)C(=O)O
active: [1] 18.7 µM | [5] 4.18 µM | [9] 23.5 µM | [4] 16.6 µM | [6] 8.33 µM
inactive: [2] | [7]

O=c1ncn2nc(Sc3ccc(F)cc3F)ccc2c1-c1c(Cl)cccc1Cl
inactive: [3] | [6]
active: [1] 20.9 µM | [2] 18.7 µM | [7] 18.7 µM

CCc1cncnc1N1CCN(Cc2nc3ccc(C(F)(F)F)cc3[nH]2)CC1
inactive: [3]
active: [1] 16.6 µM | [5] 18.7 µM | [6] 20.9 µM | [7] 5.26 µM

CC[C@@H](C)[C@H](NC(=O)[C@H](CC1CCCCC1)NC(=O)c1ccno1)C(=O)N1CCC2(CCc3ccccc32)CC1
active: [1] 11.8 µM | [3] 16.6 µM | [4] 9.35 µM | [8] 7.43 µM

O=C1CCCC2=C1C(c1[nH]ncc1Cl)N=C(Nc1nc3ccccc3o1)N2 (centres undefined)
active: [1] 4.69 µM | [2] 5.9 µM
inactive: [3] | [9] | [6]

S=C(NCc1ccc2c(c1)OCO2)N1CCN(c2ncnc3c2oc2ccccc23)CC1
inactive: [8]
active: [1] 1.21 µM | [2] 4.81 µM | [3] 42.9 µM | [5] 3.82 µM | [4] 2.7 µM | [6] 6.05 µM | [7] 0.605 µM

CCC(C)n1ncn(-c2ccc(N3CCN(c4ccc(OC[C@H]5CO[C@](Cn6cncn6)(c6ccc(Cl)cc6Cl)O5)cc4)CC3)cc2)c1=O (some centres undefined)
inactive: [2] | [5]
active: [1] 2.96 µM | [3] 4.18 µM | [6] 14.8 µM

Cc1c(CCOc2ccc(C(=O)O)cc2)c2cc(Cl)ccc2n1C(c1ccccc1)c1ccccc1
active: [1] 14.8 µM | [5] 9.35 µM | [6] 23.5 µM
inactive: [2] | [3]

Cn1cc(-c2ccc3nnc(C(F)(F)c4ccc5ncccc5c4)n3n2)cn1
inactive: [2] | [3] | [6]
active: [1] 5.9 µM | [5] 8.33 µM

CCOC(=O)N1CCC(=C2c3ccc(Cl)cc3CCc3cccnc32)CC1
active: [1] 23.5 µM | [2] 7.43 µM | [5] 29.6 µM | [8] 26.4 µM
inactive: [7]

Cc1cc2c(F)c(Oc3ncnn4cc(OC[C@@H](C)O)c(C)c34)ccc2[nH]1
inactive: [3]
active: [1] 2.09 µM | [2] 18.7 µM | [5] 16.6 µM | [6] 20.9 µM

COc1nc(-c2ccc3c(c2)OCO3)n(-c2ccc(NC(=O)CSc3ccccc3)cc2)n1
inactive: [2] | [3] | [4] | [8]
active: [1] 7.43 µM | [6] 14.8 µM

C[C@@H]1CN(Cc2ccc(F)cc2)[C@@H](C)CN1C(=O)c1cc2c(C(=O)C(=O)N(C)C)cn(C)c2cc1Cl
active: [1] 23.5 µM | [5] 10.5 µM
inactive: [3]

Cc1cc(SCc2sc(-c3ccc(C(F)(F)F)cc3)nc2C)ccc1OCC(=O)O
active: [1] 5.26 µM
inactive: [2] | [3] | [9] | [4] | [7] | [8]

CCCn1c(=O)c2[nH]c(C34CC5CC3C[C@@H](C5)C4)nc2n(CCC)c1=O
inactive: [2] | [3]
active: [1] 18.7 µM | [4] 11.8 µM | [6] 20.9 µM

O=C(Nc1ccc(F)c(C(F)(F)F)c1)Nc1nnc(-c2ccncc2)s1
active: [1] 5.26 µM | [2] 2.64 µM | [4] 3.72 µM
inactive: [3]

COc1cc(F)c(F)c(Nc2ccc(I)cc2F)c1NS(=O)(=O)C1(C[C@H](O)CO)CC1
active: [1] 2.64 µM | [2] 18.7 µM | [5] 16.6 µM | [9] 10.5 µM | [6] 5.26 µM

CCCCCCCc1ccc(CCc2cccc(O)c2C(=O)O)cc1
inactive: [3] | [6] | [7] | [8]
active: [1] 14.8 µM | [4] 16.6 µM

Nc1nc2[nH]cc(CCc3ccc(C(=O)N[C@@H](CCC(=O)O)C(=O)O)cc3)c2c(=O)[nH]1
active: [1] 2.09 µM
inactive: [2] | [3] | [9] | [4] | [6]

NCCCC(N)(C(=O)O)C(F)F (centres undefined)
inactive: [9] | [6]
active: [1] 0.526 µM | [2] 0.0526 µM | [5] 0.105 µM | [4] 1.48 µM | [7] 5.9 µM

COc1ccccc1[C@H](c1cccc2ccccc12)[C@@](C)(C#N)C(=O)N1CCC(c2cccc(C(F)(F)F)c2)CC1
active: [1] 11.8 µM | [2] 3.72 µM | [5] 5.9 µM | [6] 4.18 µM

CCC(=O)N[C@H]1CC[C@H](C(=O)N(C)c2ccc(-c3nc4ccccc4o3)cc2)C1
active: [1] 14.8 µM | [2] 2.96 µM | [5] 5.26 µM | [6] 18.7 µM | [7] 16.6 µM
inactive: [3] | [8]

C#Cc1cccc(Nc2ncnc3cc(OCCOC)c(OCCOC)cc23)c1
active: [1] 0.59 µM | [2] 7.43 µM | [5] 9.35 µM | [7] 1.48 µM | [8] 11.8 µM
inactive: [3]

Cc1ccc(NC(=O)c2cccc(C(C)(C)C#N)c2)cc1Nc1ccc2ncn(C)c(=O)c2c1
active: [1] 16.6 µM | [3] 0.264 µM | [5] 6.62 µM | [6] 11.8 µM

Nc1nccc(-c2ccc3noc(-c4ccc(Cl)cc4)c3c2)n1
active: [2] 20.9 µM | [5] 16.6 µM
inactive: [10] | [3] | [6] | [7]

CC(=O)Oc1ccccc1C(=O)O
inactive: [10] | [3] | [6] | [7] | [8]
active: [2] 4.18 µM | [5] 5.26 µM | [9] 18.7 µM

NC(N)=NC(=O)c1nc(Cl)c(N)nc1N
active: [2] 9.35 µM | [5] 20.9 µM
inactive: [10] | [3] | [4]

Cc1ccccc1C(OCCN(C)C)c1ccccc1 (centres undefined)
inactive: [10] | [2] | [3] | [5] | [4] | [7]

COc1ccc(CC2=NN3C([C@@H](CCc4ccccc4)[C@@H](C)O)=NC(C)C3C(=O)N2)cc1OC (some centres undefined)
inactive: [10] | [2] | [3] | [5] | [4] | [6] | [8]

CCC(C)N(C)C(=O)c1cc2ccccc2c(-c2ccccc2Cl)n1 (centres undefined)
active: [5] 23.5 µM
inactive: [10] | [2] | [3] | [9] | [4] | [6]

COc1ccc(-c2ccc3c(N4CCOC[C@H]4C)nc(N4CCOC[C@H]4C)nc3n2)cc1CO
active: [1] 0.0105 µM | [5] 0.0526 µM | [9] 0.0743 µM | [6] 0.0235 µM | [8] 0.0209 µM

Nc1ccc(S(=O)(=O)Nc2ccnn2-c2ccccc2)cc1
inactive: [10] | [2] | [3] | [5] | [4] | [6] | [7] | [8]

CCCCNc1cc(C(=O)O)cc(S(N)(=O)=O)c1Oc1ccccc1
inactive: [10] | [2] | [3] | [4] | [6] | [7] | [8]

CN[C@@H](C)C(=O)N[C@H]1CCCC[C@H]2CC[C@@H](C(=O)N[C@@H](c3ccccc3)c3cn(CCCCc4ccc(CCCCn5cc([C@@H](NC(=O)[C@@H]6CC[C@@H]7CCCC[C@H](NC(=O)[C@H](C)NC)C(=O)N76)c6ccccc6)nn5)cc4)nn3)N2C1=O
active: [2] 8.33 µM | [5] 18.7 µM
inactive: [10] | [3] | [6] | [8]

CCCC(CCC)C(=O)O
inactive: [10] | [2] | [3] | [9] | [4] | [6] | [8]

CCOc1cc(C=C2C(=O)N(c3ccccc3)N=C2C)cc(Cl)c1OCC(=O)OC
active: [2] 2.64 µM | [5] 7.43 µM | [6] 6.62 µM
inactive: [10] | [3] | [4]

O=C(O)[C@@H](c1ccc(OCc2ccc3ccccc3n2)cc1)C1CCCC1
inactive: [10] | [2] | [3] | [5] | [4] | [6] | [7] | [8]

c1ccc(-c2nn3c(c2-c2ccnc4cc(OCCN5CCOCC5)ccc24)CCC3)nc1
active: [1] 26.4 µM | [6] 23.5 µM

CCCS(=O)(=O)Nc1ccc(F)c(C(=O)c2c[nH]c3ncc(-c4ccc(Cl)cc4)cc23)c1F
inactive: [7]
active: [1] 26.4 µM | [5] 7.43 µM | [4] 16.6 µM

Clc1cccc(Cl)c1NC1=NCCN1
inactive: [10] | [2] | [3] | [4] | [6] | [7] | [8]
active: [5] 18.7 µM

O=C(Nc1cccnc1)N1CCC(Cc2cccc(Oc3ccc(C(F)(F)F)cn3)c2)CC1
active: [1] 10.5 µM | [5] 14.8 µM | [9] 13.2 µM | [6] 16.6 µM | [7] 4.69 µM

COc1cc2c(cc1OC)CN(CCc1ccc(NC(=O)c3cccc4c(=O)c5cccc(OC)c5[nH]c34)cc1)CC2
inactive: [4] | [8]
active: [1] 20.9 µM | [5] 2.64 µM

CC(C[N+](C)(C)C)OC(N)=O (centres undefined)
inactive: [10] | [2] | [3] | [5] | [4]
